From PubChem BioAssay
In the library only some 1.6% were active in any assay of this set; here they are far more common.
Mito fusion act = inhibitors of mitochondrial division or activators of mitochondrial fusion | S. cerevisiae fusion-defective mutant growth rescue, CellTiterGlo 48 h | Potency, µM (titrated, usually from 46.1 µM), without a hit: at the highest dose growth rescue (activation), hits mostly activators | 0.23% of 320,000 active; further: % of control where 0% means no effect; nearly all actives have a fitted effect of over 45% in size
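Compounds are tested for their ability to restore growth of mitochondrial fusion-defective yeast strains at non-permissive 37C in YPEG medium over 48 hours. Viability is quantified by luciferase luminescence.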
gsp agonist = agonists of gsp mutant (McCune-Albright syndrome); gsp mutant cells, cAMP HTRF, 30 min; Potency, µM (top dose mostly 76.9 µM), for the others: at the highest dose activation (cAMP increase), actives largely listed as activators; 0.13% of 340,000 active; AID 624287; active means well fitted activation curve with a large enough effect; inconclusive means small, poorly fitted or top-dose-only effect, or another doubt; inactive means no such curve, though single readings can be large or run the other way; cell line not stated here;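 further: phosphodiesterase inhibitor Ro 20-1724 added with compounds to block cAMP breakdown; nearly all actives have a fitted effect of over 60% in size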
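Cells in DMEM/10% FBS with G418 were pretreated with compounds in DMSO plus […] (300 uM stock) for 30 min at 37C. cAMP was measured by HTRF (cAMP-d2 plus anti-cAMP antibody-K) after 30 min at room temperature.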
ALOX12 inh = blocks human arachidonate 12S-lipoxygenase | P18054 | purified 12hLO, xylenol orange hydroperoxide absorbance | Potency, µM (titrated, usually from 108 µM), for inactives: at the top dose activity change, negative = inhibition, actives largely listed as inhibitors | 1.1% of 580,000 active | AID 1671190; further: on the % scale 0 is the no-effect control and ±100 the full control effect
Target sequence (P18054 whole entry, looked up): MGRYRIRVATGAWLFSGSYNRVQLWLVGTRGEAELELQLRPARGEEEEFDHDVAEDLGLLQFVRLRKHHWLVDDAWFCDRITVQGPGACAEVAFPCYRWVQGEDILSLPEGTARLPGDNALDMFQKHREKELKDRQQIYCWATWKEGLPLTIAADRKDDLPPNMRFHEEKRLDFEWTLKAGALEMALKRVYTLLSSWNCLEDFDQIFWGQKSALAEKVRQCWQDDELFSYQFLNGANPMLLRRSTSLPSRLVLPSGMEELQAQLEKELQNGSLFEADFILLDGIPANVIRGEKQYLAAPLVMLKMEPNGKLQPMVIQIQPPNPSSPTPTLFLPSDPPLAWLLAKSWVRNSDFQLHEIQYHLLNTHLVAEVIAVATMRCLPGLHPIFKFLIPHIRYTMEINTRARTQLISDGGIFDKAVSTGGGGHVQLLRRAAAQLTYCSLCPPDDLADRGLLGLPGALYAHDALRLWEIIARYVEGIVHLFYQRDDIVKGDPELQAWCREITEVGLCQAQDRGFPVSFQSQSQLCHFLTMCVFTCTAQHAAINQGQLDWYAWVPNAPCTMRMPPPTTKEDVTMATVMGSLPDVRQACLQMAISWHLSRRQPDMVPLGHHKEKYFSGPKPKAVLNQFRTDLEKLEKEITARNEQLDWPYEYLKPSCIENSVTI
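Hydroperoxide product was detected by ferrous iron/xylenol orange as the 573 to 405 nm absorbance ratio. Arachidonic acid at 40 uM (final) was turned over for 30 min at room temperature by 150 nM human 12hLO, pH 7.0 Hepes buffer, after 15 min compound preincubation.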
FUS suppressor = suppressors of FUS proteinopathy in yeast | S. cerevisiae FUS-expressing, growth rescue, OD600, 24 h | Potency, µM (doses to about 76.6 µM), hits mostly activators | 0.24% of 390,000 active;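 further: plate controls were DMSO vehicle for no effect and reference control for full effect; nearly all actives have a fitted effect of over 55% in size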
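Restored growth of FUS-toxic S. cerevisiae, read as 600 nm absorbance after 24 h at 30C in galactose medium (starting OD 0.005). Controls CP55940 and DMSO.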
gsp antag = gsp mutant antagonism; gsp-mutant cells, cAMP HTRF, 30 min; Potency, µM (highest dose often 76.9 µM), for inactives: at the highest dose activity change, negative = inhibition, usual class: inhibitors; 0.4% of 340,000 active; calls by dose curve; cell line not stated here;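 further: intracellular cAMP measured with PDE inhibitor Ro 20-1724 present during compound exposure; on the % scale 0 is the no-effect control and ±100 the full control effect; nearly all actives have a fitted effect of over 65% in size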
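Cells in G418 medium, seeded 16-24 h, 37C; buffer exchange to DPBS + 1 mM CaCl2, 0.5 mM MgCl2, 0.05% BSA; cpds in DMSO + […] (300 uM stock), 30 min 37C; HTRF cAMP detection.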
* = called active by the depositor; [ ] = dose if it differs, or a comment. Unless noted, the call rests on the fitted dose curve; in most records, active means well fitted curve in the direction sought with a large enough effect; inconclusive means small, poorly fitted or top-dose-only effect, or another doubt; inactive means no such curve, though single readings can be large; an effect the other way counts as inactive or inconclusive. Potency means the concentration at half of the fitted maximal effect.

What do the screens show for `Cc1ccc(N2CC(c3nc4ccccc4n3CCC3CCCCC3)CC2=O)cc1` (stereo not given)?
ALOX12 inh: -14.2%; FUS suppressor: inactive

Results for CCOc1ccc(OCCn2c(=S)[nH]c3ccccc32)cc1 ?
Mito fusion act: 4.2%; gsp agonist: -62.0%; ALOX12 inh: inconclusive; FUS suppressor: inconclusive; gsp antag: -2.6%

Results for COCCNC(=O)CSc1cc(C)c2ccc(OC)cc2n1 ?
ALOX12 inh: -8.5%

How did Oc1ccc(Cl)cc1CNc1cnc2ccccc2c1 do in these assays?
Mito fusion act: -13.7%; gsp agonist: -24.2%; ALOX12 inh: 39.8µM*; FUS suppressor: inactive; gsp antag: inconclusive

What do the screens show for `CCOC(=O)Oc1ccc2c(=O)c(Oc3ccccc3Cl)c(C(F)(F)F)oc2c1`?
ALOX12 inh: 0.0%

What do the screens show for `O=C1OC(c2ccccc2)(c2cc(Br)ccc2O)c2ccccc21` (stereo not given)?
gsp agonist: -8.9%; ALOX12 inh: 44.7µM*; FUS suppressor: inactive; gsp antag: -24.9%

How did Cc1cccc(N2CCN(c3cc(C(=O)O)c4cc(NC(=O)C(C)(C)C)ccc4n3)CC2)c1 do in these assays?
ALOX12 inh: 14.1µM*

How did Cc1ccc(-c2cnc(CCC(=O)N(CCC#N)Cc3ccco3)o2)cc1 do in these assays?
ALOX12 inh: 19.4%

What do the screens show for `Cc1cccc(-n2c(=O)c3c(cc(C)n3C)n(CC(=O)Nc3c(C)cccc3C)c2=O)c1`?
ALOX12 inh: 70.8µM*

How did O=C(Nc1ccc(F)cc1)C1C(c2ccccc2)C1(Cl)Cl (stereo not given) do in these assays?
Mito fusion act: 28.1%; gsp agonist: -1.6%; ALOX12 inh: 7.08µM*; gsp antag: -20.5%

What do the screens show for `Cc1ccccc1-c1cc(=O)c2cc(NC(=O)C3CCCCC3)ccc2o1`?
ALOX12 inh: -2.4%

What do the screens show for `CC1CCN(C(=O)C(=O)N2CCN(c3nc(-c4ccco4)c4c(c3C#N)CCCC4)CC2)CC1`?
ALOX12 inh: 31.6µM*

Results for FC(F)(F)c1cccc(N/N=C/c2cccc(Br)c2)c1 ?
ALOX12 inh: -91.5%

How did N#Cc1cc2c([nH]c1=O)CCCC2 do in these assays?
Mito fusion act: -0.6%; gsp agonist: 22.9%; ALOX12 inh: -4.5%; FUS suppressor: inactive; gsp antag: 4.2%

What do the screens show for `CC(=O)NC1(C)CCN(Cc2cccc(-c3cccc(Cl)c3)c2)C1` (stereo not given)?
ALOX12 inh: 39.8µM*

Results for O=C(Nc1cccc(Br)c1)c1ccccc1-c1ccccc1 ?
Mito fusion act: 15.8µM*; gsp agonist: 5.7%; ALOX12 inh: 2.9%; FUS suppressor: inactive; gsp antag: inconclusive

Results for Cc1[nH]c2ccccc2c1C(=O)C(C)OC(=O)c1ccc(F)cc1F (stereo not given) ?
ALOX12 inh: -48.5%

What do the screens show for `CC(=O)c1ccc(NC(=O)NC(=O)c2ccc(Cl)cc2)cc1`?
ALOX12 inh: 8.7%

What do the screens show for `Cc1ccc(Oc2ccc3c(c2)C(=O)N(c2ccc(S(=O)(=O)Nc4nccs4)cc2)C3=O)cc1`?
Mito fusion act: 0.1%; gsp agonist: 37.9%; ALOX12 inh: 20.2%; FUS suppressor: inactive; gsp antag: inconclusive

How did Cn1cc(C(=O)C(=O)NCc2ccccc2)c2ccccc21 do in these assays?
ALOX12 inh: 49.5%

How did CCCn1c(=O)n(CC(=O)Nc2cccc(OC)c2)c(=O)c2c1nc(C)n2CCOC do in these assays?
ALOX12 inh: 21.2%

How did CCOC(=O)c1sc2nc(C(C)C)c3c(c2c1N)CCC3 do in these assays?
Mito fusion act: 13.3%; gsp agonist: 2.6%[15.4 µM]; ALOX12 inh: 0.7%; FUS suppressor: inactive; gsp antag: -5.9%

Results for COC(=O)[C@]12C[C@H](CC(=O)NCC3CCCCC3)C(=O)N(Cc3ccc4c(c3)OCO4)C1=C[C@H](C(C)C)O[C@@H]2C1CC1 ?
FUS suppressor: 14.1µM*

Results for Cc1nc(CCNC(=O)C2CNCCO2)sc1C (stereo not given) ?
ALOX12 inh: 8.91µM*

What do the screens show for `COc1ccc(-c2nc(NC(=O)c3cc(OC)c(OC)c(OC)c3)sc2C)cc1`?
ALOX12 inh: 44.7µM*

How did CCN1CCN(c2oc(-c3ccccc3OC)nc2C#N)CC1 do in these assays?
ALOX12 inh: -5.9%

What do the screens show for `CCCCN(CCCC)C(=O)c1ccc(N)cc1`?
ALOX12 inh: 15.8µM*

What do the screens show for `CCc1ccc(CNC(=O)[C@H]2CCC[C@H]2NC(=O)c2ccc(OC)cc2)cc1`?
ALOX12 inh: 40.4%

Results for CN1C(=O)Cc2cc(-c3csc(NC(C)(C)C)n3)ccc21 ?
ALOX12 inh: 11.2µM*

How did COc1ccccc1NC(=S)NCCSc1ccc(C)cc1 do in these assays?
Mito fusion act: 13.8%; gsp agonist: 13.4%; ALOX12 inh: 44.7µM*; gsp antag: -11.8%

How did COc1cccc(N2CCN(c3ncnc4c3[nH]c3ccc(F)cc34)CC2C)c1 (stereo not given) do in these assays?
Mito fusion act: -2.9%; gsp agonist: -17.1%; ALOX12 inh: -11.5%; FUS suppressor: inconclusive; gsp antag: 3.55µM*

How did COc1ccc(NC(=O)Nc2ccc3c(c2)C(=O)N([C@H](C)CO)C[C@H](C)[C@@H](CN(C)S(=O)(=O)c2ccccc2)O3)cc1 do in these assays?
gsp agonist: 26.1%; ALOX12 inh: 0.0%; FUS suppressor: inconclusive; gsp antag: 4.6%

Results for CC1(C)Cc2c(C#N)c(N3CCN(C(=O)c4ccccc4Cl)CC3)nc(-c3ccco3)c2CS1 ?
Mito fusion act: -19.1%; gsp agonist: inconclusive; ALOX12 inh: 8.4%; FUS suppressor: 11.2µM*; gsp antag: inconclusive

Results for CCCC(=O)N1Cc2ccccc2CC2(CCN(C)CC2)C1 ?
ALOX12 inh: 9.0%[12.5 µM]

How did CC(C)n1c(-c2ccc(C(C)(C)C)cc2)n[nH]c1=S do in these assays?
Mito fusion act: 3.4%; gsp agonist: 26.5%; ALOX12 inh: 15.8µM*; FUS suppressor: inactive; gsp antag: inconclusive

What do the screens show for `Cc1c(C(=O)NCC(C)C)nnn1-c1ccc(Br)cc1`?
ALOX12 inh: -49.1%
